PP1 inh: counter-screen for PP5 inhibitors: inhibitors of human PP1-alpha; purified PP1alpha, OMFP fluorescence; inhibition, % at 6.7 µM; 320,000 tested, 0.9% active; AID 2235;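 active = inhibition above the mean inhibition of all tested compounds plus 3 SD, computed separately for each screening campaign, cut at about 15% in these data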
EBNA-1 inh: blocks EBNA-1 binding to DNA | EBNA-1 DNA binding, fluorescence polarization | 300,000 tested, 0.34% active | inhibition, % at 14.8 µM | AID 1950; in the data active = inhibition above about 28%
MsrA act: bovine methionine sulfoxide reductase A activation | purified bovine MsrA, absorbance read-out | activation, % at 10.6 µM | 360,000 tested, 0.3% active; in the data active = activation above about 7.5%
ZTA counter: counter-screen for EBNA-1 inhibitors: inhibitors of Epstein-Barr virus ZTA. ZTA-DNA binding, fluorescence polarization. inhibition, % at 11 µM. 320,000 tested, 0.15% active. AID 2234; in the data active = inhibition above about 33%
PP5 inh: blocks human protein phosphatase 5 activity; purified PP5c, OMFP substrate fluorescence; inhibition, % at 6.7 µM; P53041; 320,000 tested, 0.18% active; AID 1987;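 active = inhibition above the campaign's mean inhibition across all tested compounds plus 3 SD, cut at about 9.5% in these data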
Target sequence (P53041 whole entry, looked up): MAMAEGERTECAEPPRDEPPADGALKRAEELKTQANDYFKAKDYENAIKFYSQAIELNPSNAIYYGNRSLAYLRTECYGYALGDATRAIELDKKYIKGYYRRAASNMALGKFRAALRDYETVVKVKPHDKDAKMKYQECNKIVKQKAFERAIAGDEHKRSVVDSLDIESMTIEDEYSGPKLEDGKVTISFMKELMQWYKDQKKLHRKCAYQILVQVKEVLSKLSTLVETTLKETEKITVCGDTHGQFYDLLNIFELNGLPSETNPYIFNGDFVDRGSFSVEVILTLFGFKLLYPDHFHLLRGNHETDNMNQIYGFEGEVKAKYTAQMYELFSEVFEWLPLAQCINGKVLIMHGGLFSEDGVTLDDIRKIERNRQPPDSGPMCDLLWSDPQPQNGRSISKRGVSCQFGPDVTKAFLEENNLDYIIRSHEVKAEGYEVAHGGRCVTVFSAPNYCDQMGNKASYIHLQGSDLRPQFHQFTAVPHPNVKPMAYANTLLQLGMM
MsrA inh: inhibitors of bovine MsrA; purified bovine MsrA, absorbance read-out; inhibition, % at 15.5 µM; 360,000 tested, 0.75% active; AID 651718; in the data active = inhibition above about 4.5%
ZTA inh confirm: EBV ZTA DNA binding inhibition, confirmation | shares compounds with ZTA counter | Zta-ZRE DNA binding, fluorescence polarization | inhibition, % at 11.1 µM | 320 tested, 30% active;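 active = mean inhibition across triplicate runs above the hit threshold derived for the original primary screen, cut at about 33% in these data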
EBNA-1 counter: blocks EBNA-1 DNA binding in ZTA counter-screen; inhibition, % at 14.8 µM; 320 tested, under 10 active; shares compounds with ZTA counter; AID 2362; fluorescence polarization; call rule not given here
PP1 confirm: human PP1 phosphatase inhibition, confirmation. shares compounds with PP1 inh. 1,900 tested, 52% active. inhibition, % at 6.7 µM. purified PP1alpha, OMFP substrate fluorescence. AID 2358;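 active = mean PP1 inhibition above a set limit taken from the earlier primary screen, cut at about 15% in these data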
PP5 counter: PP5 phosphatase inhibition, counter-screen for PP1 inhibitors. purified PP5c, OMFP fluorescence. 1,900 tested, 4% active. inhibition, % at 6.7 µM. shares compounds with PP1 inh. AID 2360;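 active = mean PP5 inhibition over triplicate wells above about 9.5% taken from the earlier PP1 screen, limit read from the data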
MsrA activ conf: confirmation of bovine methionine sulfoxide reductase A activators; shares compounds with MsrA act; purified bovine MsrA, absorbance read-out; activation, % at 10.6 µM; 1,000 tested, 12% active; AID 602270; in the data active = activation above about 4%;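 note: enzyme coupled to thioredoxin and thioredoxin reductase with NADPH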
Of the large screens only hits and unclear results are named; the others gave an inactive call (follow-up assays come after a bar, where shown). Hits are enriched below; roughly 2.3% of the tested compounds scored in any of these assays.

CCCCCn1c(=O)c(C(=O)Nc2ccccc2C)c(O)c2ccccc21	none
O=C(CCC(=O)N1CCC2(CC1)OCCO2)Nc1nnc(C(F)(F)F)s1	none
CCCCn1c(=O)c(C(=O)Nc2ccccc2)c(O)c2ccccc21	none
COc1ccc(NC(=O)C2C3CCC(O3)C2C(=O)O)c(OC)c1 (stereo not given)	PP1 inh 75.0, PP5 inh 76.4 | PP1 confirm 29.3 | PP5 counter 45.8
Cc1ccc(C[n+]2c(-c3ccc(C)cc3)cc(-c3ccc(C)cc3)cc2-c2ccc(C)cc2)cc1	PP1 inh 24.4 (no result: MsrA inh) | PP1 confirm inactive | PP5 counter inactive
CN1C(=O)N(C)C(=O)C2(Cc3cc(N)ccc3N3CCN(c4ccccc4F)CC32)C1=O (stereo not given)	PP1 inh 23.1 (no result: MsrA act) | PP1 confirm 31.9 | PP5 counter inactive
O=C1NC(=O)N(Cc2ccco2)C(=O)/C1=C/C=C/c1ccco1	ZTA counter 35.3 | ZTA inh confirm inactive | EBNA-1 counter inactive
Cc1nc(C)c(C(=O)NN=Cc2ccc(N(CCCl)CCCl)cc2)s1	none (no result: PP1 inh, EBNA-1 inh, ZTA counter, PP5 inh)
N=Cc1c(O)n(-c2ccc(C34CC5CC(CC(C5)C3)C4)cc2)c(=O)[nH]c1=O	PP1 inh 20.0, EBNA-1 inh 28.7 | PP1 confirm 21.8 | PP5 counter inactive
O=C1NC(=S)N(c2ccc(F)cc2)C(=O)/C1=C\c1ccoc1	none (no result: PP1 inh, EBNA-1 inh, ZTA counter, PP5 inh, MsrA inh)
CCOP(=O)(OCC)C(NC(=O)c1ccccc1C)C(Cl)(Cl)Cl (stereo not given)	none
CCCCCCC(=O)N/N=C/c1c(O)n(CCCC)c(=S)[nH]c1=O	none
Cc1ccccc1-n1c(-c2ccc([N+](=O)[O-])cc2)nc2ccccc2c1=O	none
Cc1nc2c(=O)n(C)c(=O)nc-2n(C)n1	PP1 inh 43.5, MsrA act 18.3, ZTA counter 46.3, PP5 inh 10.7 | ZTA inh confirm 71.2 | EBNA-1 counter inactive | MsrA activ conf 13.2
CN1C(=O)/C(=C/C=C/c2ccco2)C(=O)NC1=S	ZTA counter 34.4 | ZTA inh confirm 69.1 | EBNA-1 counter inactive
O=c1[nH]c(O)c(/C=C2/C=CC(c3cc(Cl)ccc3Cl)=N2)c(=O)[nH]1	PP1 inh 19.1 | PP1 confirm 47.3 | PP5 counter inactive
C[n+]1c2ccccc2nc2ccc(NCCO)cc21	MsrA act 59.0, ZTA counter 59.8 | ZTA inh confirm 48.2 | EBNA-1 counter inactive | MsrA activ conf 50.9
c1cncc(C2Nc3cccc4cccc(c34)N2)c1	PP1 inh 23.1 | PP1 confirm inactive | PP5 counter inactive
COC(=O)C1=C(c2ccc(OC)c(OC)c2)C[C@@H]2CC[C@H]1N2C(=O)NCc1cc(C)oc1C(F)(F)F	none (no result: EBNA-1 inh)
OCCNc1c2c(nc3ccccc13)CCCC2	none
CCCCn1c(=O)c(C(=O)Nc2ncccc2C)c(O)c2ccccc21	PP1 inh 27.9 | PP1 confirm 26.2 | PP5 counter inactive
CCCCC(=O)N/N=C/c1c(O)n(CC)c(=S)[nH]c1=O	ZTA counter 36.1 | ZTA inh confirm inactive | EBNA-1 counter inactive
COC(=O)C1=C(c2cccc(OC)c2OC)C[C@@H]2CC[C@H]1N2C(=O)NC(C)C	none
CN1CCN2c3ccc(N)cc3CC3(C(=O)NC(=O)NC3=O)C2C1 (stereo not given)	none (no result: PP1 inh, EBNA-1 inh, ZTA counter, PP5 inh)
CC1Oc2cc3c(-c4c(O)cc(O)c5c(O)c6c(cc45)OC(C)C(C)C6=O)c(O)cc(O)c3c(O)c2C(=O)C1C (stereo not given)	PP1 inh 56.6 (no result: MsrA inh) | PP1 confirm 25.5 | PP5 counter inactive
Nc1ccc(Cc2ccc(N)cc2)cc1	none (no result: PP1 inh, EBNA-1 inh, ZTA counter, PP5 inh)
O=C(O)C1C2CCC(O2)C1C(=O)NC1CCCCC1 (stereo not given)	PP1 inh 72.9, PP5 inh 75.7 | PP1 confirm 48.3 | PP5 counter 56.1
COc1ccc(OC)c(-n2c(O)c(C=Nc3c(C)n(C)n(-c4ccccc4)c3=O)c(=O)[nH]c2=S)c1	none
O=C(Nc1ccc(Cl)cc1)N1CC1	none (no result: PP1 inh, EBNA-1 inh, ZTA counter, PP5 inh)
O=C1NC(=O)N(Cc2ccccc2)C(=O)/C1=C\C=C\c1ccco1	none
CCCCCCn1c(=O)c(C(=O)Nc2ncccc2C)c(O)c2ccccc21	PP1 inh 25.6 | PP1 confirm 18.4 | PP5 counter inactive
COc1ccc(C(=O)O/N=C(/C(N)=O)P(=O)(OC(C)C)OC(C)C)cc1	none
C[C@@]12C(=O)OC(=O)[C@]1(C)C1CCC2O1	PP1 inh 95.2, PP5 inh 93.9 | PP1 confirm 92.9 | PP5 counter 93.3
O=C(O)C1C2CCC(O2)C1C(=O)Nc1ccc(Cl)cc1 (stereo not given)	PP1 inh 62.6, PP5 inh 69.2 | PP1 confirm 18.3 | PP5 counter 25.9
Clc1ccc(C(c2ccc(Cl)cc2)n2cc[n+](CC(OCc3ccc(Cl)cc3Cl)c3ccc(Cl)cc3Cl)c2)cc1 (stereo not given)	PP1 inh 52.2 | PP1 confirm 35.2 | PP5 counter inactive
O=C1NC(=S)N(c2ccc(F)cc2)C(=O)/C1=C/c1ccco1	PP1 inh 40.4, EBNA-1 inh 78.5 (no result: MsrA act, MsrA inh) | PP1 confirm 68.0 | PP5 counter inactive
COc1ccc(OC)c(CC(=O)O)c1	none
CN(C)C1C(=O)C(C(N)=O)=C(O)C2(O)C(=O)C3=C(O)c4c(O)cccc4C(C)(O)C3C(O)C12 (stereo not given)	PP1 inh 33.4 | PP1 confirm inactive | PP5 counter inactive
NC(N)=N/N=C/c1ccc(N(c2ccccc2)c2ccccc2)cc1	PP1 inh 38.1 | PP1 confirm 25.4 | PP5 counter inactive
CC(Cc1ccccc1)NC(=O)Cc1ccc([N+](=O)[O-])cc1 (stereo not given)	none
CC(=O)OC1CCC2(C)C3CCC4(C)C(OC(C)=O)CCC4C3C(C)C2(O)C1 (stereo not given)	none (no result: PP1 inh, EBNA-1 inh, ZTA counter, PP5 inh)
O=C(O)CC1OCC=C2CN3CCC45C6=CC(=O)C(=O)C([N+](=O)[O-])=C6NC4C1C2CC35 (stereo not given)	PP1 inh 33.0, ZTA counter 41.4, PP5 inh 21.5 (no result: MsrA inh) | ZTA inh confirm 67.5 | EBNA-1 counter inactive | PP1 confirm 52.8 | PP5 counter inactive
COc1ccc(OC)c(N2C(=O)/C(=C/c3ccco3)C(=O)NC2=S)c1	PP1 inh 68.2, EBNA-1 inh 102.9, ZTA counter 74.7 (no result: MsrA act, MsrA inh) | PP1 confirm 16.7 | PP5 counter inactive
